# Test results taken from PubChem BioAssay AID493014 (National Center for Advancing Translational Sciences (NCATS), 2011).
# About 170 (0.05%) of roughly 340,000 compounds were called active. Roughly 26% stayed inconclusive and do not appear here. The sample holds actives, similar compounds and a random draw of the others, so the mix is not that of the screen. A number with no mark means an inactive call. Calls come from the whole dose curve; as a rule, active = well fitted inhibition curve with a large enough effect in the signal ratio, with a control signal flat (not every such curve was filed as active); inconclusive = small, poorly fitted or top-dose-only effect, or effect the other way, or a change in a side signal; inactive = flat fitted curve, though single readings scatter; the % refers to the signal ratio.
# Assay: qHTS Assay to Find Inhibitors of Chronic Active B-Cell Receptor Signaling;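 for activity change, negative = inhibition: plate controls were basal doxycycline-induced cells for no effect and cells given 10 µM MG132 for full effect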
# Conditions: ABC-DLBCL IkBa-CBG/CBR reporter, luminescence ratio, 4 h; series mostly up to 46.1 µM; activity change, negative = inhibition: at the top concentration
# Outline: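 Doxycycline induced both beetle luciferases in TMD8 lymphoma cells; IKK-driven degradation limits the IkappaBalpha-fused green signal, while red luminescence normalises for cell number and nonspecific effects. Compounds tested up to 46 uM, 4 hrs.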
# Potency is the fitted concentration of half-maximal effect.
Structure (SMILES),"activity change, negative = inhibition",Potency
COc1ccc(/C=C(\C#N)C(=O)NCCCn2ccnc2)cc1,0.0871%,–
CCOC(=O)[C@@H]1[C@H]2COc3ccc(Br)cc3[C@H]2N2C(=O)N(c3ccc(C)cc3)C(=O)[C@@]12C,-0.0599%,–
COCCCNC(=O)CC1C[C@H](C(=O)N2CCCCC2)[C@@]2(CCc3ccccc3)c3[nH]c4ccccc4c3CCN2C1=O (stereo not given in full),-1.58%,–
COc1ccc(-c2c(-c3cc(OC)cc(OC)c3)n(C)c3ccc(-c4ccn[nH]4)cc23)cc1,-0.87%,–
Cc1ccc(CC(=O)Nc2ccc(S(=O)(=O)N3CCOCC3)cc2)cc1C,-2.28%,–
CN(C(=O)c1cccc(NC(=O)Cc2ccc([N+](=O)[O-])cc2)c1)C1CCC1,-5.64%,–
O=C1OC[C@@H]2CCCN2C(=O)[C@H](CC(=O)N(CCO)Cc2ccccc2)C/C=C\CC[C@@H]1Cc1ccc(F)cc1,0.374%,–
CC(C)(C)OC(=O)C[C@@H]1C/C=C\C[C@@H](CC(=O)N[C@H](CO)Cc2ccccc2)C(=O)NC[C@@H](c2ccccc2)OC1=O,1.85%,–
Cc1c(O)c(C)c2c(c1O)C(=O)C[C@@H](c1ccccc1)O2,12.1%,–
COc1ccc(CCN(C)C(=O)C23CC4CC(CC(Cl)(C4)C2)C3)cc1OC,0.382%,–
Cc1cccc(C)c1NC(=O)COC(=O)c1c(C)nn(-c2ccccc2)c1C,-0.466%,–
COc1ccc(CN2C(CC(=O)Nc3cccnc3)c3ccc(C(F)(F)F)cc3S2(=O)=O)cc1 (stereo not given),-7.67%,–
Cc1ccc(-n2ncc(C(=O)NC3CC3)c2C2CCN(C(=O)OC(C)(C)C)CC2)c(C)c1,5.88%,–
COc1cc(C(c2c(NC(=O)c3ccco3)sc(C)c2C)N2CCOCC2)cc(OC)c1OC (stereo not given),2.54%,–
Cc1ccc(S(=O)(=O)N2CCN(C(=O)Cn3c(=O)cnc4ccccc43)CC2)c(C)c1,-0.195%,–
CN(C(=O)c1cccc(NC(=O)C2CCN(C(=O)OC(C)(C)C)CC2)c1)C1CCC1,-17.4%,–
COc1ccc(CNC(=O)CCn2cccc2)cc1,14.4%,–
Cc1cccc(Nc2nnc(SCC(=O)c3c(N)n(C4CC4)c(=O)[nH]c3=O)s2)c1C,0.765%,–

Structure (SMILES),"activity change, negative = inhibition",Potency
COc1ccc(S(=O)(=O)N2CCCCC2)cc1NC(=O)c1cc([N+](=O)[O-])ccc1N1CCOCC1,5.45%,–
COC(=O)[C@]1(C)N[C@H](c2ccc(-c3ccc(Cl)c(Cl)c3)cc2)[C@@H]2C(=O)N(C)C(=O)[C@@H]21,-4.17%,–
CSCCC1NC(=O)N(CC(=O)Nc2cccc(S(=O)(=O)N3CCCCCC3)c2)C1=O (stereo not given),-1.39%,–
COc1ccc(N2CCN(C(CNS(=O)(=O)c3ccc(C)cc3)c3ccccc3)CC2)cc1 (stereo not given),4.46%,–
Cn1c2cc(B(O)O)sc2c2cnn(Cc3ccccc3F)c(=O)c21,25.8%,–
CN(C)S(=O)(=O)c1cccc(NC(=O)COc2ccc3ccccc3c2)c1,-4.65%,–
COc1ccc(-c2nc3c(s2)CCc2onc(-c4ccc(OC)cc4)c2-3)cc1,2.16%,–
Cc1ccc(NC(=O)CCC(=O)N2CCC(c3ccccc3)=N2)cc1S(=O)(=O)N1CCCCC1,6.15%,–
COc1ccc(CNC(=O)/C(C#N)=C/c2cccc(OC)c2OC)cc1,–,11.2 µM (active)
CCC1=Nc2cc(C(=O)NCCCN3CCOCC3)ccc2Sc2ccc(Br)cc21,2.34%,–
CC(C)(C)OC(=O)Nc1ccc([C@@H](NC(=O)OC(C)(C)C)C(=O)OC(C)(C)C)cc1,-1.99%,–
Cc1ccc(S(=O)(=O)N(C)C)cc1NC(=O)CN1c2cccc3cccc(c23)S1(=O)=O,-4.26%,–
CC(=O)c1ccc(OCCCC(=O)Nc2ccc(C)c(S(=O)(=O)N3CCOCC3)c2)cc1,-3.66%,–
CCC(CC)COC(=O)C1=C(C)NC(=O)NC1c1ccc([N+](=O)[O-])cc1 (stereo not given),-8.44%,–
O=C1NC(Cc2ccc(O)cc2)c2nc3ccc(Cl)cc3c(=O)n2-c2ccccc21 (stereo not given),-3.14%,–
Cc1ccc(NC(=O)c2cccc(S(=O)(=O)N3CCCc4ccccc43)c2)nc1,12.1%,–
CC(C)(C)OC(=O)C[C@@H]1C/C=C\C[C@@H](CC(=O)N(CCO)Cc2ccccc2)C(=O)N[C@H](Cc2ccccc2)COC1=O,0.431%,–
